Source: PubChem (several laboratories)
In the library only some 1.4% were active in any assay of this set; here they are far more common.
MsrA inh – inhibitors of bovine MsrA; inhibition, % at 15.5 µM; purified bovine MsrA, absorbance read-out; 360,000 tested, 0.75% active; AID 651718; in the data active = inhibition above about 4.5%
14-3-3 Bad PPI – disrupts binding of bovine 14-3-3 zeta to phospho-Bad peptide | AID 781 | 220,000 tested, 0.71% active | inhibition, % at 21.7 µM | TR-FRET 14-3-3zeta/Dy647-pBad peptide displacement, 1 h;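 active = inhibition above about 70%, limit read from the data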
MsrA act – activates bovine MsrA enzyme; 360,000 tested, 0.3% active; activation, % at 10.6 µM; AID 602163; purified bovine MsrA, absorbance read-out; in the data active = activation above about 7.5%
p-CIP stab down – p/CIP protein destabilization. AID 1984. F442A p/CIP-EGFP cells, EGFP fluorescence, 16 h. 290,000 tested, 0.01% active. decrease of EGFP signal, % at 10 µM;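 active = EGFP signal decrease of at least 30% at 10 µM or well 3 SD below plate mean, unless failing retest; inactive = the rest, including hits failing retest or dose response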
Target sequence (Q05BA5 1-1403): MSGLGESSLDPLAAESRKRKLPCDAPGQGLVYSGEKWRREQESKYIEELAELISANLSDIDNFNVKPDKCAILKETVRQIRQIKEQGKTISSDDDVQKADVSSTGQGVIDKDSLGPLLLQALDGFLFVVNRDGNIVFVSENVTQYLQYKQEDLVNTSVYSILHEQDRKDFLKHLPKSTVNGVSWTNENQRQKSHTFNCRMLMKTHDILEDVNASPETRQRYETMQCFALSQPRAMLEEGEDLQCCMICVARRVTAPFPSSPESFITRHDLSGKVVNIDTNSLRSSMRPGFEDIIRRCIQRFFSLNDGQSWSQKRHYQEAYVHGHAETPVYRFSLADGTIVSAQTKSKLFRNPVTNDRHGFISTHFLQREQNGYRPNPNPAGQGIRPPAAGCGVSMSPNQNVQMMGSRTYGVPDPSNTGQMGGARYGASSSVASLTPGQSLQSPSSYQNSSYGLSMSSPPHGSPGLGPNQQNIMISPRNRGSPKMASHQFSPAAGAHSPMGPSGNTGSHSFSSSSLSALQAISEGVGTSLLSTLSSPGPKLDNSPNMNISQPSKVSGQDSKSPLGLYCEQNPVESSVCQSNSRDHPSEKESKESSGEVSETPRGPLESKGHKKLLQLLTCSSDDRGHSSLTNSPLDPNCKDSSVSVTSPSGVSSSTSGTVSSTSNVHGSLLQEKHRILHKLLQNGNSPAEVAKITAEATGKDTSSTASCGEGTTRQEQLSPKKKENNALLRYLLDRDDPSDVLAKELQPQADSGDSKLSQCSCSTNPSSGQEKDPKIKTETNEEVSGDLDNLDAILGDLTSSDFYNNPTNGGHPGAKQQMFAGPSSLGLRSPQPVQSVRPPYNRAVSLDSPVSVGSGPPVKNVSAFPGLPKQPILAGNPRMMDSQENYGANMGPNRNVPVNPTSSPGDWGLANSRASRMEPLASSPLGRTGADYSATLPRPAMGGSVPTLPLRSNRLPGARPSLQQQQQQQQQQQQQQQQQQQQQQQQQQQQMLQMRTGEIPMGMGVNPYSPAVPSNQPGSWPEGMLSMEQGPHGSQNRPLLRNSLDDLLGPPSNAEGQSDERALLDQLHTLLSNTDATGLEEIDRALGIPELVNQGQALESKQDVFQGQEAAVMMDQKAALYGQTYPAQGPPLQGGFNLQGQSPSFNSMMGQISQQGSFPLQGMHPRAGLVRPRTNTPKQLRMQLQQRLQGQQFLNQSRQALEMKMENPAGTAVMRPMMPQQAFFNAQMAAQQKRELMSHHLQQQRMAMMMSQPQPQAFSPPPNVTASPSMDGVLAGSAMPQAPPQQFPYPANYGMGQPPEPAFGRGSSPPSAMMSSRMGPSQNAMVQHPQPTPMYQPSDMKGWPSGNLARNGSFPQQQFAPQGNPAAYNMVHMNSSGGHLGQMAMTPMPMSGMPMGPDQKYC
MsrA act confirm – bovine methionine sulfoxide reductase A activation confirmed; purified bovine MsrA, absorbance read-out; 1,000 tested, 12% active; shares compounds with MsrA act; activation, % at 10.6 µM; in the data active = activation above about 4%;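 note: enzyme coupled to thioredoxin and thioredoxin reductase with NADPH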
A number is an active result; – = inactive; · = not tested or not shown; ! = not active in a repeat.

SMILES | MsrA inh | 14-3-3 Bad PPI | MsrA act | p-CIP stab down | MsrA act confirm
Cc1nc(NC(=O)c2cnccn2)ccc1Br | – | · | – | – | ·
CC(C)(C)c1ccc(C#C[C@@H]2C=C[C@H]3OC(=O)CC/C=C/CCC(=O)OC[C@H]3O2)cc1 | – | · | · | · | ·
Cc1cc2c(nc1C)CCCN2Cc1ccccc1C(F)(F)F | – | · | · | · | ·
NC(=O)c1cc(S(=O)(=O)N2CCCC2)ccc1OCCOc1ccccc1F | – | · | 11 | · | –
CCOc1ccccc1OCCCNCc1ccco1 | – | – | 13 | – | –
CCc1ccccc1NC(=O)Cn1cccc1C1=NC(c2ccccc2)CO1 (stereo not drawn) | – | – | – | – | ·
COC(=O)c1sccc1NC(=O)CN1CCN(c2ccc(F)cc2)CC1 | – | – | 9.1 | – | –
Cc1nc2ccccc2c(=O)n1/N=C/c1ccccc1 | – | – | – | – | ·
CC1CCCC(C)N1/N=C/c1cc(Br)cc(Br)c1O (stereo not drawn) | – | – | 9.2 | – | –
CC(C)OC(=O)N(C)C[C@H]1OCc2cn(nn2)CCCC(=O)N([C@H](C)CO)C[C@@H]1C | – | · | – | · | ·
CCCS(=O)(=O)c1nc(S(=O)(=O)c2ccc(C)cc2)c(N2CCC(C(N)=O)CC2)s1 | – | · | – | – | ·
O=[N+]([O-])c1ccc(N/N=C2\CC3CC=CC23)cc1 (stereo not drawn) | – | – | – | – | ·
CC(C)(C)NC(=S)NNC(=O)[C@H]1C[C@@H]1c1ccccc1 | – | – | 8.5 | – | –
O=c1c2cc([N+](=O)[O-])ccc2sn1-c1ccccc1 | – | · | 9.8 | · | 7.5
O=C(COC(=O)c1c[nH]c2ccccc12)NC1CCCC1 | – | · | 22 | · | –
O=C(O)c1ccccc1C(=O)Nc1n[nH]c(=S)s1 | – | – | 8.7 | – | –
CN1CCN(S(=O)(=O)c2cccc(C(=O)N(Cc3nnc(-c4ccccc4Cl)o3)C3CC3)c2)CC1 | – | · | 7.8 | – | –
COc1cc2c(cc1OC)CN(S(=O)(=O)/C=C/c1ccccc1)CC2 | – | · | – | – | ·
CCOc1ccccc1CNC(=O)c1cc2oc3ccccc3c2n1CC | – | – | 8.1 | – | –
CCN(Cc1ccccc1)C(=O)c1ccc2c(=O)n3c(nc2c1)CCC3 | – | · | – | · | ·
COC(=O)c1cc2c(c3c4cc(OC)ccc4n(S(=O)(=O)c4cccc(C)c4)c13)C(=O)N(Cc1ccc(N(C)C)cc1)C2 | – | · | · | · | ·
CC(C)c1c(C(=O)N/N=C/c2ccco2)nnn1-c1nonc1N | – | · | – | – | ·
O=C(NCc1ccccc1)[C@H]1CCCN1C(=O)[C@H]1CCCN1C(=O)c1cccc(F)c1 | – | · | · | · | ·
S=c1nc(-c2ccccc2Cl)[nH][nH]1 | – | – | 8.1 | – | –
COC(=O)c1cc2c(c3c4cc(C)ccc4n(S(=O)(=O)c4cccc(C)c4)c13)C(=O)N(Cc1ccccc1OC)C2 | – | · | · | · | ·
SMILES | MsrA inh | 14-3-3 Bad PPI | MsrA act | p-CIP stab down | MsrA act confirm
COc1cc(Cl)c(C)cc1NC(=O)COC(=O)C1=COCCO1 | – | · | – | · | ·
Cc1ccc(NC(=O)COC(=O)COc2ccc(Cl)cc2)c([N+](=O)[O-])c1 | – | – | 16 | – | –
Cc1ccc(NC(=O)CNc2ccccc2N2CCCC2=O)cc1S(=O)(=O)N1CCOCC1 | – | · | – | · | ·
N#Cc1ccc(CSCC(=O)NN=C2CCCC2)cc1 | – | – | – | – | ·
COc1ccc(/C=C/C(=O)N2CCC(C(N)=O)CC2)cc1S(=O)(=O)N1CCOCC1 | – | – | – | – | ·
CN(C(=O)COC(=O)c1ccccc1NCc1ccco1)c1c(N)n(Cc2ccccc2)c(=O)[nH]c1=O | – | · | – | · | ·
Cc1c(NC(=O)N2CCCCCC2)c(=O)n(-c2ccccc2)n1C | – | – | 8.4 | – | –
COc1ccc(N2CCN(C(=O)c3cc(-c4ccc(F)cc4)[nH]c3C)CC2)cc1 | – | · | – | – | ·
S=C(NCc1ccccc1)N1CCc2ccccc2C1 | – | – | 9.5 | – | –
O=C(C1CCN(S(=O)(=O)c2ccccc2F)CC1)N1CCc2ccccc21 | – | · | 8.8 | · | –
CCN(C(=O)COC(=O)CNS(=O)(=O)c1ccc(SC)c([N+](=O)[O-])c1)C1CCCCC1 | – | · | – | · | ·
Cc1ccc(NC(=O)c2cc(=O)n(Cc3ccccc3)c(=O)[nH]2)cc1C | – | – | – | – | ·
CC1CCN(CCCNC(=O)c2ccc3c(=O)n(Cc4ccc(Cl)cc4)c(=S)[nH]c3c2)CC1 | – | – | 8.2 | – | –
COC(=O)c1ccc(NC(=O)C(C)Oc2ccccc2)cc1 (stereo not drawn) | – | – | – | – | ·
COC(C[C@@H](O)C[C@H](O)COCc1ccccc1)OC | – | – | – | – | ·
Cc1cccc(C)c1NC(=O)CN(C)C(=O)CCc1nc2sc3c(c2c(=O)[nH]1)CCCC3 | – | · | 8.8 | · | –
COCC(=O)NC1CC(C)(C)Cc2c1cnn2-c1ccc(F)cc1 (stereo not drawn) | – | · | – | – | ·
O=C(Nc1cccc(S(=O)(=O)N2CCCCC2)c1)Nc1ccc(Cl)cc1Cl | – | – | – | – | ·
S=c1nc(-c2cccc(Br)c2)[nH][nH]1 | – | – | 9.8 | – | 6.1
CC(=O)N1CCOC12CCN(Cc1ccccc1)CC2 | – | · | 8.2 | · | –
C=CCNC(=O)/C(=C\C=C\c1ccccc1)NC(=O)c1ccccc1Cl | – | – | – | – | ·
COC(=O)c1ccc(C2=NOC(C)(c3nnc(Cc4ccccc4)o3)C2)cc1 (stereo not drawn) | – | · | 8.9 | · | –
COc1cc(-c2[nH]ncc2CN2CCCC2c2nonc2C)cc(OC)c1OC (stereo not drawn) | – | – | – | – | ·
O=C(Nc1c2c(nn1-c1ccc([N+](=O)[O-])cc1)CS(=O)(=O)C2)c1ccccc1F | – | · | 7.9 | – | –
OC(COc1ccc2ccccc2c1)Cn1ccnc1 (stereo not drawn) | – | – | 8.1 | – | –
SMILES | MsrA inh | 14-3-3 Bad PPI | MsrA act | p-CIP stab down | MsrA act confirm
CCc1nc2ccc(C(=O)NCCc3ccc(OC)cc3)cc2nc1CC | – | · | – | – | ·
CCOC(=O)c1ccc(Cl)c(NC(=O)c2cccnc2)c1 | · | – | · | – | ·
Cc1cccc(NCc2ccccc2O)c1C | – | – | 15 | – | –
COc1ccccc1CNC(=O)CCCn1nc(C)c2c(C)n(-c3ccccc3)nc2c1=O | – | · | 12 | – | –
O=C(NC1CCOc2ccccc21)C1CCCC1 (stereo not drawn) | – | · | – | – | ·
O=C1C(Cl)=C(NCc2ccco2)C(=O)c2ccccc21 | – | · | 14 | · | 11
O=C1c2ccccc2C(=O)c2[nH]c(=O)[nH]c21 | – | · | 15 | – | –
C1CCc2nc3c(nc2C1)CCCC3 | – | – | 17 | – | –
